# Source: the supplement of paper PMC11732987, “Enantioselective OTUD7B fragment discovery through chemoproteomics screening and high-throughput optimisation” (Communications Chemistry, 2025)
# Unmarked numbers belong to inactive results.
# How the values were obtained:
# Assay in all cases: log2 ratio of Biotin-Ahx-Ub-VS probe labelling (fragment/DMSO); higher = less target engagement (more negative = stronger competition), active = hit call of the paper (q ≤ 0.05, log2 ratio ≤ -1)
# Settings in all cases: compound concentration: 200 uM; treatment time: 3 h
# ALG13 = target: T1, ALG13 (UniProt Q9NP73)
# T1 sequence (whole entry): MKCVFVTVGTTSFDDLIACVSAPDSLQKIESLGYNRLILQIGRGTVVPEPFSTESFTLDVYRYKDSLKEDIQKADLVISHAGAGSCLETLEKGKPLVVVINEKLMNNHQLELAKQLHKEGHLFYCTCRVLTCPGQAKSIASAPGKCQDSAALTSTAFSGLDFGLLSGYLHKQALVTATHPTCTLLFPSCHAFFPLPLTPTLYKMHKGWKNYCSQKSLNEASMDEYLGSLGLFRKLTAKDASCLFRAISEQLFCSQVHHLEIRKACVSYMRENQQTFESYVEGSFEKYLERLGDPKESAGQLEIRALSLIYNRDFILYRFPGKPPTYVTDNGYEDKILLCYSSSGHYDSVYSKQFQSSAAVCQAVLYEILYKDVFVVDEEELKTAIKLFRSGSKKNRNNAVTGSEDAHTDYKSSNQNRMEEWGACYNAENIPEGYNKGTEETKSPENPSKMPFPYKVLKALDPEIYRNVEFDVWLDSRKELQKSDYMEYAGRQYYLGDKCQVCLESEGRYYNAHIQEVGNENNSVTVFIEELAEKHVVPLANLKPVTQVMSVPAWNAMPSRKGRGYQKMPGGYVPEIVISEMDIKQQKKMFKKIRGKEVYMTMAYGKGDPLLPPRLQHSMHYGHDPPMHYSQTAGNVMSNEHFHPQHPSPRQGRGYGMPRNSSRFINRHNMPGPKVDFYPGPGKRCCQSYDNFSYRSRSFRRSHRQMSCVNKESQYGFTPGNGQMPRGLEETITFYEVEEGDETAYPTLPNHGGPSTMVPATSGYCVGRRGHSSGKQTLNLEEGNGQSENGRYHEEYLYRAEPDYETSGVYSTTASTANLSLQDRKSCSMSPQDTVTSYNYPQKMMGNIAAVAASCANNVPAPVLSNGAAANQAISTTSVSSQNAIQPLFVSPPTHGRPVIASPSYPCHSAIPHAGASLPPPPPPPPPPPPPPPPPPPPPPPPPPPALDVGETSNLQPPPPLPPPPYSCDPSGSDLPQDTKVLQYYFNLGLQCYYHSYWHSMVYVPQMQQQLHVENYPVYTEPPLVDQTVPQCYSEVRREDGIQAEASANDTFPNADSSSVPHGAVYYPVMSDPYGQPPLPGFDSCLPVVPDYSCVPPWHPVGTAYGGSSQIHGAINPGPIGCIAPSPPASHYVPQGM
# Outline: (§1)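 Labelled DUBs were enriched with NeutrAvidin, digested with LysC and trypsin, and run by diaPASEF LC-MS/MS. The labelling used Biotin-Ahx-Ub-VS at 0.5 µM final for 1 h on HEK293T lysate (495 µg per sample) previously treated in triplicate with fragment at 200 µM or vehicle for 3 h. Values are average log2 fragment/vehicle ratios by unpaired t-test on global-median-normalised Spectronaut quantities of proteins with ≥2 unique peptides.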
# ATXN3 = ATXN3 (UniProt P54252)
# Outline: as §1
# BAP1 = target: T2, BAP1 (UniProt Q92560)
# T2 sequence (whole entry): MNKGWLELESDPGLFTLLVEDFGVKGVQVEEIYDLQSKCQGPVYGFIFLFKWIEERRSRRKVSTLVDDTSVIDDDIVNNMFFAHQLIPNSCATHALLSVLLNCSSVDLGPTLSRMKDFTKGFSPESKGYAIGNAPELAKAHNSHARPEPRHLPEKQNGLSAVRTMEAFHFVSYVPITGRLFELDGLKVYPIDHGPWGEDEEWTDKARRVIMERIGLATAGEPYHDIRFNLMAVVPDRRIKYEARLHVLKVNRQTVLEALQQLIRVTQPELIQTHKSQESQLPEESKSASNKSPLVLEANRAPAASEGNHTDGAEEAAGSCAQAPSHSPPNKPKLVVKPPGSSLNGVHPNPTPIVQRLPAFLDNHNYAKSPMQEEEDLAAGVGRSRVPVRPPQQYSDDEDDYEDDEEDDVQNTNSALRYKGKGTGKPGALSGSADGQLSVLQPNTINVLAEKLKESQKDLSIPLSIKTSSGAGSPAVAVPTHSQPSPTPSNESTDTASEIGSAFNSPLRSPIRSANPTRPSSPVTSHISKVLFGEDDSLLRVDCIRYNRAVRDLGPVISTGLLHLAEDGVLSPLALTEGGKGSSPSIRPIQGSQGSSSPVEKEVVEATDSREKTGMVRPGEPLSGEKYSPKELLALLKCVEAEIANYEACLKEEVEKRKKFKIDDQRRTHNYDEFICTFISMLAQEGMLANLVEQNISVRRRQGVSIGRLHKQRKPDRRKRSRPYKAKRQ
# Outline: as §1
# EIF3F = EIF3F (UniProt O00303)
# Outline: as §1
# EIF3H = EIF3H (UniProt O15372)
# Outline: as §1
# FAM105A = target: T3, FAM105A (UniProt Q9NUU6)
# T3 sequence (whole entry): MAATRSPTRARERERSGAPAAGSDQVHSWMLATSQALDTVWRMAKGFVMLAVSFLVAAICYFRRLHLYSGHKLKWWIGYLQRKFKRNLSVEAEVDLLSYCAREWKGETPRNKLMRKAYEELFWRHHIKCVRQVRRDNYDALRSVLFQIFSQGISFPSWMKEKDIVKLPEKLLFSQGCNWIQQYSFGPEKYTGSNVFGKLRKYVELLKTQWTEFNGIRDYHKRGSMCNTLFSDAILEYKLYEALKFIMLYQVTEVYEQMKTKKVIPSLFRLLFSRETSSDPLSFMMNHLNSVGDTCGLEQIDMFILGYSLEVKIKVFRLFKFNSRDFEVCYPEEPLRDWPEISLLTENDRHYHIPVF
# Outline: as §1
# OTUB1 = OTUB1 (UniProt Q96FW1)
# Outline: as §1
# OTUD4 = target: T4, OTUD4 (UniProt Q01804)
# T4 sequence (whole entry): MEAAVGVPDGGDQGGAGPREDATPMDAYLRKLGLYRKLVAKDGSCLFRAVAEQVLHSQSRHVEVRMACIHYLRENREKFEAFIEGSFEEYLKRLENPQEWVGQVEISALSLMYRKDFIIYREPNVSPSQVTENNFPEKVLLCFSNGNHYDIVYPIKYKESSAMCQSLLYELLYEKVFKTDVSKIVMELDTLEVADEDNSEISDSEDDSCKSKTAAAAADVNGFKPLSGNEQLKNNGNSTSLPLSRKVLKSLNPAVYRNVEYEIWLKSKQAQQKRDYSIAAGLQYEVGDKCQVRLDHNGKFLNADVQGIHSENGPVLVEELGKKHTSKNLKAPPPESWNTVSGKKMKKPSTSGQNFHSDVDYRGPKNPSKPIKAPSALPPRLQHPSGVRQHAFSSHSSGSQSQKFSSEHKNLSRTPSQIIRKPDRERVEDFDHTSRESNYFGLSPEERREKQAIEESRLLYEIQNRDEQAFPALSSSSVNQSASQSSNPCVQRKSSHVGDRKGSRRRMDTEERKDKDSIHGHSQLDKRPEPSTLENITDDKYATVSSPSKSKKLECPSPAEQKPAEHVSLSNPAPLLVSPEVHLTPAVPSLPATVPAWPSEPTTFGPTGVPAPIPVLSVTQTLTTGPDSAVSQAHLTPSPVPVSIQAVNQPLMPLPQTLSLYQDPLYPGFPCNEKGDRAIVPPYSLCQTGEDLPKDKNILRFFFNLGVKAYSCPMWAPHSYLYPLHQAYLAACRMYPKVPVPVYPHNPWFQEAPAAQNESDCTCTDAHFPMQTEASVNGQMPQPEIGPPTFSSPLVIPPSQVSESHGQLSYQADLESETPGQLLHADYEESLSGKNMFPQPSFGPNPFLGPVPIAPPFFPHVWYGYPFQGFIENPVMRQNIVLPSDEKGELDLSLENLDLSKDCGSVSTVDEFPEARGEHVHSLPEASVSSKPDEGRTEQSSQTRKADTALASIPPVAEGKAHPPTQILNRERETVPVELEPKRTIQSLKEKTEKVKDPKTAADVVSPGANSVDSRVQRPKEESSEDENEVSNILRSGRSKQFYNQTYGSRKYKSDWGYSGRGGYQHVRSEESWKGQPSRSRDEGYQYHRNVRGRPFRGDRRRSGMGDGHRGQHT
# Outline: as §1
# OTUD5 = target: T5, OTUD5 (UniProt Q96G74)
# T5 sequence (whole entry): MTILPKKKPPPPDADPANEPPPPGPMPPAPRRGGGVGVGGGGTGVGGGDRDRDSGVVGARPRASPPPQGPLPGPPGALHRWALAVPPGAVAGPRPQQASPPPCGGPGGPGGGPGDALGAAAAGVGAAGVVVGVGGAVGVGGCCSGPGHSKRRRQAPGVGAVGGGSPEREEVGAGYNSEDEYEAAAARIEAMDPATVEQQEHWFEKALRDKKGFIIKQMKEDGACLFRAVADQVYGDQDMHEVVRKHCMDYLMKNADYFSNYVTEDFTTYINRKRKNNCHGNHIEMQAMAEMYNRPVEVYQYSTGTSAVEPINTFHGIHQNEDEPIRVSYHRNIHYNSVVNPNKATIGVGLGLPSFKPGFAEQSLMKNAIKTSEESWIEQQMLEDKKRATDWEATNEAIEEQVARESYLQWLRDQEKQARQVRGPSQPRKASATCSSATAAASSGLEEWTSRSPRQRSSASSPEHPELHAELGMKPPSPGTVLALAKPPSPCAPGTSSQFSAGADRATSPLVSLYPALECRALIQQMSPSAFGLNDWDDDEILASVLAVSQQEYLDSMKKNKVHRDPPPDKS
# Outline: as §1
# Chain of ATXN3 (P54252 whole entry): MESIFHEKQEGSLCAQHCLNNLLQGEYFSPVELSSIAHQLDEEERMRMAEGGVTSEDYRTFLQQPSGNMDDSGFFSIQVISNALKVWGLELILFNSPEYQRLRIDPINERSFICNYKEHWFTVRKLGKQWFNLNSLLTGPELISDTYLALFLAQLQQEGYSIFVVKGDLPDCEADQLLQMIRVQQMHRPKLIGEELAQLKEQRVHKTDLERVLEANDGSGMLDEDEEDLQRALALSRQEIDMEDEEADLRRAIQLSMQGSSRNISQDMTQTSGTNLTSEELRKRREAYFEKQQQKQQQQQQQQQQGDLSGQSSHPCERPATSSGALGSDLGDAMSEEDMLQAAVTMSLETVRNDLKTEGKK
# Chain of EIF3F (O00303 whole entry): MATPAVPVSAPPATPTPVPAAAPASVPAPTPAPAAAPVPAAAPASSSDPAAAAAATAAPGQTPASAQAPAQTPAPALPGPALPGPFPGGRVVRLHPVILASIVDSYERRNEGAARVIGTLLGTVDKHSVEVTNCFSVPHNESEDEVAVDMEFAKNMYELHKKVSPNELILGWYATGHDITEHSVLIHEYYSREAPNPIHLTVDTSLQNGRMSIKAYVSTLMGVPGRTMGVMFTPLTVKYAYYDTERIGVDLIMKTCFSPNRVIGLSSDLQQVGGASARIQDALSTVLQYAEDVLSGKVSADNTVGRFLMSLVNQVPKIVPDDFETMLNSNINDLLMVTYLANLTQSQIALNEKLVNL
# Chain of OTUB1 (Q96FW1 whole entry): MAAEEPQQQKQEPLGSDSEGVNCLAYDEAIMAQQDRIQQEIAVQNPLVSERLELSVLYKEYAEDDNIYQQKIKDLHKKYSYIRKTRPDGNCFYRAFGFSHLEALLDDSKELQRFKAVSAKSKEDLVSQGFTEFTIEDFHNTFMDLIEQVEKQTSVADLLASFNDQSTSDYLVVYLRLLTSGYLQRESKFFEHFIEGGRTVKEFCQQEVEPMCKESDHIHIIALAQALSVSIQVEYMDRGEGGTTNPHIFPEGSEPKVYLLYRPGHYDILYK
# Chain of EIF3H (O15372 whole entry): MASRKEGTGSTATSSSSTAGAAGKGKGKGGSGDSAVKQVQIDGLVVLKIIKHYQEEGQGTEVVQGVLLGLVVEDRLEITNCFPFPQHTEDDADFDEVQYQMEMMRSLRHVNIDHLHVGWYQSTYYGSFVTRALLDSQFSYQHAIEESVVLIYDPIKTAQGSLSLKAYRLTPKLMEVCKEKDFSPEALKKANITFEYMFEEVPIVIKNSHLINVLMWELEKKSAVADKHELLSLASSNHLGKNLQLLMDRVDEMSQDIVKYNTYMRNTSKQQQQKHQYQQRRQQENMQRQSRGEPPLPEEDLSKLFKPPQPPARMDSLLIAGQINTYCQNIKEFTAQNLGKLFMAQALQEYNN
SMILES,log2 ratio of Biotin-Ahx-Ub-VS probe labelling (ALG13),log2 ratio of Biotin-Ahx-Ub-VS probe labelling (ATXN3),log2 ratio of Biotin-Ahx-Ub-VS probe labelling (BAP1),log2 ratio of Biotin-Ahx-Ub-VS probe labelling (EIF3F),log2 ratio of Biotin-Ahx-Ub-VS probe labelling (EIF3H),log2 ratio of Biotin-Ahx-Ub-VS probe labelling (FAM105A),log2 ratio of Biotin-Ahx-Ub-VS probe labelling (OTUB1),log2 ratio of Biotin-Ahx-Ub-VS probe labelling (OTUD4),log2 ratio of Biotin-Ahx-Ub-VS probe labelling (OTUD5)
Cc1ccc(-c2nnc(C)[nH]2)c(NC(=O)CCl)c1,0.0249,-0.0255,-4.24 (active),-0.316,0.0246,-0.276,0.149,-0.353,-0.237
O=C(CCl)NC1(c2ccc3c(c2)OCCO3)CCCC1,-0.035,-0.252,-1.89 (active),-0.19,-0.051,0.0394,-0.359,-1.1 (active),-0.293
O=C(CCl)N1CCC(c2noc3cc(F)ccc23)CC1,0.141,-0.734,-1.19 (active),-0.419,0.209,-0.1,-0.253,-0.413,-0.644
Cc1noc(C)c1CNC(=O)CCl,-0.968,-0.884,-2.03 (active),-0.561,0.0244,0.341,-0.618,-0.737,-0.764
Cc1conc1C1CN(C(=O)CCl)C1,0.0664,-0.85,-1.76 (active),-0.671,0.138,0.111,-0.109,-0.837,-0.861
CN(C(=O)CCl)c1nc2ccccc2s1,0.217,-0.82,-0.457,-0.117,0.0319,0.108,-0.597,-0.0109,-1.02 (active)
CN(C)S(=O)(=O)c1ccccc1CNC(=O)CCl,0.242,-0.137,-1.09 (active),-0.0947,0.29,-0.0283,-0.0251,-0.249,-0.29
O=C(CCl)N1CCC2(CCC(O)CC2)CC1,-0.532,-0.833,-0.626,-0.321,0.288,0.217,-0.0501,-0.206,-0.29
N#Cc1ccc(Cl)cc1NC(=O)CCl,-0.187,-0.113,-4.1 (active),-0.13,0.269,-0.217,-0.265,-1.18 (active),-0.589
CS(=O)(=O)c1ccc(CNC(=O)CCl)cc1,-0.0665,-0.381,-3.17 (active),-0.177,-0.0369,-0.0581,-0.0582,-0.317,-0.368
Cl.O=C(CCl)NCCN1CCc2ccccc21,-0.000809,-0.887,-1.61 (active),-0.106,0.469,0.43,0.169,-0.775,-0.79
O=C(CCl)Nc1cccc(C(=O)N2CCSCC2)c1,0.254,-0.874,-3.62 (active),-0.466,0.0708,0.0218,-0.523,-0.0407,-0.638
Cl.Cn1cnc2cc(CNC(=O)CCl)ccc21,0.056,-0.239,-2.15 (active),-0.304,0.311,-0.318,0.0608,-0.0323,-0.121
CC1CCc2onc(CNC(=O)CCl)c2C1 (stereo unspecified),0.206,0.065,-1.22 (active),-0.165,-0.00651,0.123,0.048,-0.0637,0.0465
